Assay results: PubChem BioAssay (NCATS)
Where “and” joins values, the source holds several entries; their conditions need not be identical. Equal values may be shown once. Results filed as inconclusive are left out. Calls of active or inactive are those of the source. Calls follow the shape of the dose curve; as a rule, active = well fitted curve in the direction sought with a large enough effect; inconclusive = small, poorly fitted or top-dose-only effect, or another doubt; inactive = no such curve, though single readings can be large; an effect the other way counts as inactive or inconclusive.

Tests used:
[1] = qHTS to identify inhibitors of the type 1 interferon - major histocompatibility complex class I in skeletal muscle: primary screen against the NCATS Pharmaceutical Collection (AID 1347407);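 also: luminescence of HiBiT knocked into endogenous HLA-B as interferon-induced MHC class I level; % is scaled to controls: 0 for no effect and ±100 for the full control effect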
Method in brief: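 A qHTS format is used: 8-point, 1:5 compound series with 46 uM top final concentration, applied alongside 4 ng/ml IFN-beta to HLA-B*08:01-HiBiT knock-in myoblasts. Luminescence is measured after 24 h treatment.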

[2] = target: Protein phosphatase 1D (Homo sapiens) (UniProt O15297); test: RapidFire Mass Spectrometry qHTS Assay for Modulators of WT P53-Induced Phosphatase 1 (WIP1) (AID 1347424);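 also: amount of dephosphorylated VEPPL-S-QETFS peptide product formed by WIP1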; also: potency is read from the fitted curve at half-maximal effect;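 as to activity change, negative = inhibition: series mostly up to about 63 µM; plate controls were DMSO wells for no effect and GSK830371 inhibitor control at 10 µM for full effect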
Method in brief: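 WIP1 (10 nM final) was preincubated 1 h at room temperature with compounds in Tris-HCl pH 7.5, 30 mM MgCl2, TCEP, EGTA, BSA; 2 uM VEPPL-pS-QETFS phosphopeptide was added for 5 min, quenched with formic acid, and dephosphorylated product quantified by RapidFire MS.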

[3] = target: Protein phosphatase 1D (Homo sapiens) (UniProt O15297); test: Rhodamine-PBP qHTS Assay for Modulators of WT P53-Induced Phosphatase 1 (WIP1) (AID 1347425); also: % of control where 0% means no effect
Method in brief: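 5 nM WIP1 + 10 uM Rh-PBP, 50 mM Tris pH 7.5, 30 mM MgCl2, 1 mM TCEP, 0.1 mM EGTA, BSA; cpds pinned, 1 hr RT; + 10 uM phosphopeptide; fluorescence 1-min reads x 11 min; delta = f1 - f0.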

[4] = Primary qHTS for inhibitors of La Crosse Virus (LACV) - induced cell death in SH-SY5Y cells (AID 1508616);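 also: top concentration of the series differs between compounds; 0% = infected DMSO wells and 100% = uninfected DMSO wells; higher means more rescue of cells from virus-induced death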
Method in brief: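 Readout was luminescence from ATPLite 1step added after a 6-day LACV infection (0.01 MOI) of SH-SY5Y cells that had received pin-transferred compound 24 hr after seeding.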

[5] = qHTS to identify inhibitors of the type 1 interferon - major histocompatibility complex class I in skeletal muscle: primary screen against the NCATS Mechanism Interrogation Plate v5.0 (MIPE) Libary (AID 1347411);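 also: plate controls were vehicle for no effect and reference inhibitor for full effect; nearly all actives have a fitted effect of over 65% in size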
Method in brief: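 Cells were genome-edited human myoblasts carrying a HiBit tag on endogenous HLA-B. They were treated with IFN-beta (4.0 ng/ml) and titrated compounds (top 46 uM) for 24 hrs before lytic HiBiT detection.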

[6] = tested on: Zika virus NS2B-NS3 protease (linked construct); test: 384 well plate NINDS Rhodamine confirmatory qHTS for Zika virus inhibitors (AID 1347164); details: rhodamine-110 peptide substrate fluorescence; also: potency is read from the fitted curve at half-maximal effect; nearly all actives have a fitted effect of over 65% in size
Method in brief: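 Cleavage of Ac-LKRR-Rhodamine 110 (10 microM final) by linked protease (final 5, 30 or 60 nM) was followed as fluorescence at 485/538 nm after 25 min, room temperature, dark. Compounds preincubated ~15 min.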

[7] = Tertiary RLuc qRT-PCR qHTS assay for Zika virus inhibitors (AID 1347169); also: nearly all actives have a fitted effect of over 55% in size; also: potency is read from the fitted curve at half-maximal effect
Method in brief: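 Inhibition of ZIKV-RLuc replication in Vero cells, read as Renilla luminescence 1-1.5 hrs after live-cell substrate addition, following 48-72 hrs infection at MOI 1-2 in presence of compound.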

[8] = target: Calcium and integrin-binding protein 1 (Homo sapiens) (UniProt Q99828); test: Primary qHTS for Identification of Calcium Integrin Binding Protein 1 (CIB1) Competitor (AID 1508620); also: potency is read from the fitted curve at half-maximal effect
Method in brief: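 Fluorescence polarization competition: CIB1-GST (1 uM final) preincubated with compound 15 min at room temperature, then FITC-labeled alphaIIb peptide (100 nM final) added for another 15 min. Polarization read at Ex 480/Em 540.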

[9] = target: Lysine-specific demethylase 5B (Homo sapiens) (UniProt Q9UGL1); test: Optimization screen for KDM5B Histone Demethylases FDH coupled qHTS against the LOPAC library (AID 1347166); also: 0% is about no effect
Method in brief: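 KDM5BDeltaAP (200nM final) preincubated 10 min with compound, then 12.5uM H3K4Me3, 25uM a-ketoglutarate, ascorbate, Fe(II), NAD+ and FDH added; 50mM HEPES pH 7.5, 0.01% Tween-20. NADH fluorescence (340/450 nm) change over 30 min, room temperature.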

[10] = qHTS to identify inhibitors of the type 1 interferon - major histocompatibility complex class I in skeletal muscle: primary screen against the NCATS LOPAC collection (AID 1347405);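 also: lytic HiBiT luminescence reporting HLA-B protein level; % is scaled to controls: 0 for no effect and ±100 for the full control effect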
Method in brief: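 Cells: C25cl48 human myoblasts, HiBiT-tagged HLA-B*08:01, stimulated with IFN-beta 4.0 ng/ml. Compounds are titrated 1:4.3 over 7 points from 46 uM final and incubated 24 hrs; endogenous MHC class I is quantified by HiBiT lytic luminescence.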

[11] = qHTS for inhibitors of adenylyl cyclases using a fission yeast platform: a pilot screen against the NCATS LOPAC library (AID 1347410);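 also: plate controls were DMSO vehicle for no effect and DPI positive control for full effect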
Method in brief: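 Inhibition of GNAS-stimulated AC9 activity in S. pombe was inferred from derepression of a PKA-repressed fbp1-GFP reporter, measured as cytometric fluorescence after 18 h at 30C with compounds at up to 57 µM.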

[12] = Validation qHTS assay for inhibitors of Activation Induced Cytidine Deaminase (AID): UDG Counterscreen signal (AID 1347427); also: 0% is about no effect
Method in brief: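 Counterscreen read of UDG activity (2 U/mL, 4/3x) in the FRET deamination format with AID (1 uM, 4/3x), DJC20/DJC23 substrates (250 nM, 4x), 4 h at room temperature. NaOH stop, fluorescence at 560 ex/665 em.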

[13] = target: Single-stranded DNA cytosine deaminase (Homo sapiens) (UniProt Q9GZX7); test: Validation qHTS assay for inhibitors of Activation Induced Cytidine Deaminase (AID): AID signal (AID 1347429); also: % is scaled to controls: 0 for no effect and ±100 for the full control effect
Method in brief: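 In this coupled qHTS, AID deaminates a FRET-labelled ssDNA substrate in the presence of UDG over 4 hr at room temperature. Compounds span up to 114 uM final.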

[14] = target: Calcium and integrin-binding protein 1 (Homo sapiens) (UniProt Q99828); test: Validation qHTS for Identification of Calcium Integrin Binding protein 1 (CIB1) Competitor (AID 1508618); also: % is scaled to controls: 0 for no effect and ±100 for the full control effect
Method in brief: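 Displacement of FITC-alphaIIb peptide (100 nM) from CIB1-GST (1 uM) is monitored by polarization in quantitative HTS format; buffer carries 5 mM CaCl2 and 125 mM NaCl at pH 7.4, incubations are at room temperature.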

[15] = Vero cells viability qHTS for Zika virus inhibitors (AID 1347167); also: % is scaled to controls: 0 for no effect and ±100 for the full control effect
Method in brief: (§1)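 Counter-screen for cytotoxicity of hits from NS2B-NS3 protease qHTS. Overnight-attached cells (2.5 x 10^5 cells/mL, DMEM/4% FBS) were dosed in titration, incubated 24 to 48 hours, then assayed by CellTiter Glo.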

[16] = HepG2 cells viability qHTS for Zika virus inhibitors (AID 1347168); also: potency is read from the fitted curve at half-maximal effect
Method in brief: as §1

[17] = tested on: Zika virus NS2B-NS3 protease (linked); test: 384 well plate NINDS AMC confirmatory qHTS for Zika virus inhibitors (AID 1347163); also: potency is read from the fitted curve at half-maximal effect; nearly all actives have a fitted effect of over 50% in size
Method in brief: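 Linked protease 5/30/60 nM final; cpds up to 1 mM final, ~15 min preinc. Substrate Ac-VKTGKR-AMC 30 microM final. RT, dark, 25 min; FI ex 355/em 460; normalized to no-enzyme/no-inhibitor ctrls.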

[18] = target: Calcium and integrin-binding protein 1 (Homo sapiens) (UniProt Q99828); test: Confirmatory qHTS for Identification of Calcium Integrin Binding Protein 1 (CIB1) Competitor (AID 1508617); also: % is scaled to controls: 0 for no effect and ±100 for the full control effect; nearly all actives have a fitted effect of over 65% in size
Method in brief: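 Confirmatory qHTS measures displacement of a FITC-alphaIIb peptide (100 nM) from CIB1-GST (1 uM) by fluorescence polarization. Calcium-containing HEPES buffer, pH 7.4; two 15 min room-temperature incubations.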

Sequence of Protein phosphatase 1D (Homo sapiens) (O15297 whole entry, looked up): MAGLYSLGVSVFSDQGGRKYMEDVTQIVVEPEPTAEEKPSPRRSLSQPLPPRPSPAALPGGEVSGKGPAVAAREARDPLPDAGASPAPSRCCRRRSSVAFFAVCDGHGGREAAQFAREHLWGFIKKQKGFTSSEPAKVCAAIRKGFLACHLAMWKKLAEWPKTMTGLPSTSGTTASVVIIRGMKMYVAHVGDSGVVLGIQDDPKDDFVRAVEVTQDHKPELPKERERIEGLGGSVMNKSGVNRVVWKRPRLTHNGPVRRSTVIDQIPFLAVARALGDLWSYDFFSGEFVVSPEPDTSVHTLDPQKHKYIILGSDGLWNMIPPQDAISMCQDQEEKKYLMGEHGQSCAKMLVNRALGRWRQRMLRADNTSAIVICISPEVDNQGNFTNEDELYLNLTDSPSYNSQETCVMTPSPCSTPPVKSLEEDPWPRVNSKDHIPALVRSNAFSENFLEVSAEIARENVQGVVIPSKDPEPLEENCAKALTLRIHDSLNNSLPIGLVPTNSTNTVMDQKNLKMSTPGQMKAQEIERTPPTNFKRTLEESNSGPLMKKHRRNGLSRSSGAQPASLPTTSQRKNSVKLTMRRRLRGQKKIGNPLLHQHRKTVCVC
Sequence of Single-stranded DNA cytosine deaminase (Homo sapiens) (Q9GZX7 whole entry, looked up): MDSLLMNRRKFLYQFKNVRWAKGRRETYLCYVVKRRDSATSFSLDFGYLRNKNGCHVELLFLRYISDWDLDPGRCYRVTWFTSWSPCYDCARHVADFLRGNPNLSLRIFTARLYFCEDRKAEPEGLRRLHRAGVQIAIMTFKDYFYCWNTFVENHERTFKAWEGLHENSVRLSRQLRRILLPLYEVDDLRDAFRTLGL
Sequence of Calcium and integrin-binding protein 1 (Homo sapiens) (Q99828 whole entry, looked up): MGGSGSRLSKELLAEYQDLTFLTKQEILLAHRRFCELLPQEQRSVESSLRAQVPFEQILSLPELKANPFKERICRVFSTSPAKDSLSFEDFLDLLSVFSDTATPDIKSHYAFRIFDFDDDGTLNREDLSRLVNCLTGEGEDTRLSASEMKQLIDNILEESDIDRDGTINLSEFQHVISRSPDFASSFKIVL
Sequence of Lysine-specific demethylase 5B (Homo sapiens) (Q9UGL1 whole entry, looked up): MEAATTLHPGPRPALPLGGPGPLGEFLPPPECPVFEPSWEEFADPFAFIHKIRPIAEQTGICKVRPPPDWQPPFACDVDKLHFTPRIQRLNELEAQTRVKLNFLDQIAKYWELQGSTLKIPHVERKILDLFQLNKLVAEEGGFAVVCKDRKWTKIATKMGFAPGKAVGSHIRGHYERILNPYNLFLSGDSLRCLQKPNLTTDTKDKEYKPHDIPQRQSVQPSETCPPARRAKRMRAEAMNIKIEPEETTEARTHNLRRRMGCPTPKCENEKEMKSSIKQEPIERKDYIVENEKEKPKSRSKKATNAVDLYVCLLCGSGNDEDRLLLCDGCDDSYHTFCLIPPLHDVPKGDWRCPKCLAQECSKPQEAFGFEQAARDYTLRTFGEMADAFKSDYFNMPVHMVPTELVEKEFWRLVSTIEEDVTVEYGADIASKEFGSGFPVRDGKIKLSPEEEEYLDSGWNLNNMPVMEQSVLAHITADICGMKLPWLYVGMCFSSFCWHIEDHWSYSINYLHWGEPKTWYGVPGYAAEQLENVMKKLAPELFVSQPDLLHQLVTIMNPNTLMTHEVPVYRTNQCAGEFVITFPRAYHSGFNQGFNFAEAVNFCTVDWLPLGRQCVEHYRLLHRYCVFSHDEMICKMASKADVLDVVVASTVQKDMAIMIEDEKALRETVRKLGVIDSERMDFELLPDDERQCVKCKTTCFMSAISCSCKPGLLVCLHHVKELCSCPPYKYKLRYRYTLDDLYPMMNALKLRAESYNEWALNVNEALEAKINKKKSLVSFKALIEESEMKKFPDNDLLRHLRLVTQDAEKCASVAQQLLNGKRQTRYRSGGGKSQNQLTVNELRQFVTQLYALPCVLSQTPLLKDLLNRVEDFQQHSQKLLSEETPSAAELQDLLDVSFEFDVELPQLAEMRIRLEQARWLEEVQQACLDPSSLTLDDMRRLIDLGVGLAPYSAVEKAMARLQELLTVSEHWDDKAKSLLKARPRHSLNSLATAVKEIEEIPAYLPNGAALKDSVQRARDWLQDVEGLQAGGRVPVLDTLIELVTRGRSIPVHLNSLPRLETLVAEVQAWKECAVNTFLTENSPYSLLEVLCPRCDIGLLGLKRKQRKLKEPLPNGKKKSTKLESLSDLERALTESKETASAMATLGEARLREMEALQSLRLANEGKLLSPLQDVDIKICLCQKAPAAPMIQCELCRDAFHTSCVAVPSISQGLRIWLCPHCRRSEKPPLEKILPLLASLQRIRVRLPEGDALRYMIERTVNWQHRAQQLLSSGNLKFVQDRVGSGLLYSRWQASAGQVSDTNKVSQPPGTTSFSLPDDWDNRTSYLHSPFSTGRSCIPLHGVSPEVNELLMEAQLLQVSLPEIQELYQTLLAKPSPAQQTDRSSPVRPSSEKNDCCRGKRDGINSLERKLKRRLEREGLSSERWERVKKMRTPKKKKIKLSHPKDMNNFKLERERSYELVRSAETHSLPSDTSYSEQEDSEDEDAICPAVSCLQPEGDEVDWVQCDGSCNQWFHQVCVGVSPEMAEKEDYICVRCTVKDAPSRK

CCNC(=O)NCc1cccc(Cl)c1
inactive: Potency [1] | Potency [2] | outcome [3] | outcome [4]

Cc1ccc2c(Br)cc(Br)c(O)c2n1
inactive: Potency [1] | Potency [2] | outcome [3]

O=C(O)P(=O)(O)O
inactive: Potency [1] | Potency [2] | outcome [3] | outcome [4]

C#C[C@]1(O)CC[C@H]2[C@@H]3[C@H](C)CC4=C(CCC(=O)C4)[C@H]3CC[C@@]21C
inactive: Potency [1] | Potency [5] | Potency [2] | outcome [3] | outcome [4]

O=C(O)C(Cc1cc(I)c(O)c(I)c1)c1ccccc1 (stereo not given)
active: Potency [6] 112 µM
inactive: activity change, negative = inhibition [7] -2.94% [at 1.74 µM] | Potency [1] | outcome [3] | outcome [4] | Potency [8]

CCOC(=O)[C@H](CCc1ccccc1)N[C@@H](C)C(=O)N1[C@H](C(=O)O)C[C@H]2CCCC[C@@H]21
inactive: outcome [9] | outcome [10] | outcome [11] | outcome [12] | outcome [13] | outcome [4] | outcome [14]

Cc1ccc(-c2ncc(Cl)cc2-c2ccc(S(C)(=O)=O)cc2)cn1
inactive: Potency [1] | Potency [5] | Potency [2] | outcome [3] | outcome [4] | Potency [8]

CC1(COc2ccc(CC3SC(=O)NC3=O)cc2)CCCCC1 (stereo not given)
inactive: outcome [15] | Potency [16] | Potency [1] | outcome [4] | Potency [8]

CC(C)=CCOc1ccc(/C=C/C(=O)c2ccc(OCC=C(C)C)cc2OCC(=O)O)cc1
active: Potency [17] 39.8 µM
inactive: activity change, negative = inhibition [7] 84.9% [at 5.25 µM] | Potency [1] | Potency [2] | outcome [4]

NCc1ccccc1Sc1ccccc1CO
inactive: Potency [1] | Potency [2] | outcome [3] | outcome [4]

C=C[C@H]1CN2CC[C@H]1C[C@H]2[C@H](O)c1ccnc2ccc(OC)cc12
inactive: Potency [7] | Potency [2] | outcome [3] | outcome [4]

CC(=O)O[C@]1(C(C)=O)CC[C@H]2[C@@H]3C=C(C)C4=CC(=O)CC[C@]4(C)[C@H]3CC[C@@]21C
inactive: Potency [1] | Potency [5] | Potency [2] | outcome [3] | outcome [4]

CN=C(N)NCCC[C@H](N)C(=O)O
inactive: outcome [9] | outcome [10] | outcome [11] | outcome [12] | outcome [13] | outcome [4] | outcome [14]

Oc1c(Cl)cc(Cl)c(Cl)c1Cc1c(O)c(Cl)cc(Cl)c1Cl
active: Potency [17] 35.5 µM | Potency [6] 14.1 µM | Potency [2] 8.91 µM
inactive: outcome [4]

O[C@@H](c1cc(C(F)(F)F)nc2c(C(F)(F)F)cccc12)[C@H]1CCCCN1
inactive: outcome [15] | Potency [2] | outcome [3] | outcome [4] | Potency [8]
active: Potency [16] 20.8 µM | Potency [7] 9.3 µM

COc1cc([C@H]2Oc3cc([C@H]4Oc5cc(O)cc(O)c5C(=O)[C@@H]4O)ccc3O[C@@H]2CO)ccc1O
active: Potency [8] 35.5 µM
inactive: Potency [1] | Potency [5] | Potency [2] | outcome [3] | outcome [4] | Potency [18]

C[C@H]1[C@H]2CC[C@H]3[C@@H]4CC=C5C[C@@H](N(C)C)CC[C@]5(C)[C@H]4CC[C@]23CN1C
inactive: Potency [1] | Potency [2] | outcome [3] | outcome [4]

Nc1nc(Cl)nc2c1ncn2[C@@H]1O[C@H](CO)[C@@H](O)[C@@H]1F
inactive: Potency [1] | Potency [5] | Potency [2] | outcome [3] | outcome [4] | Potency [8]

CC(C)(C)NC[C@H](O)COc1nsnc1N1CCOCC1
inactive: outcome [9] | outcome [10] | Potency [1] | outcome [11] | Potency [2] | outcome [3] | outcome [12] | outcome [13] | outcome [4] | outcome [14]

O=C1[C@H](CC[C@H](O)c2ccc(F)cc2)[C@@H](c2ccc(O)cc2)N1c1ccc(F)cc1
inactive: Potency [1] | Potency [5] | Potency [2] | outcome [3] | outcome [4]

C#C[C@]1(O)CC[C@H]2[C@@H]3CCC4=CC(=O)CC[C@@H]4[C@H]3CC[C@@]21CC
inactive: Potency [1] | Potency [5] | Potency [2] | outcome [3] | outcome [4] | Potency [8]

OC(C#CCN1CCCC1)(c1ccccc1)c1ccccc1
inactive: Potency [1] | Potency [2] | outcome [3] | outcome [4]

Clc1cccc(C(c2ccc3nc[nH]c3c2)n2ccnc2)c1 (stereo not given)
inactive: Potency [1] | Potency [5] | Potency [2] | outcome [3] | outcome [4] | Potency [8]

CCCCCCCCCCC[C@@H](C[C@@H]1OC(=O)[C@H]1CCCCCC)OC(=O)[C@H](CC(C)C)NC=O
inactive: Potency [1] | Potency [2] | outcome [3]

C=C1c2cccc(O)c2C(O)=C2C(=O)[C@]3(O)C(O)=C(C(N)=O)C(=O)[C@@H](N(C)C)[C@@H]3[C@@H](O)[C@H]12
active: Potency [17] 8.91 µM and 316 µM | Potency [6] 251 µM | Potency [2] 28.2 µM
inactive: outcome [15] | Potency [16] | Potency [7] | outcome [4]

C#C[C@]1(O)CC[C@H]2[C@@H]3CCc4cc(OC)ccc4[C@H]3CC[C@@]21C
inactive: Potency [1] | Potency [5] | Potency [2] | outcome [3] | outcome [4] | Potency [8]
